BJeLR viab HTS = lowers viability of BJeLR cells; viability loss activity score, % (test concentration not listed); BJeLR fibroblasts viability, CellTiterGlo ATP luminescence, 48 h; HRASV12, hTERT and SV40 LT/ST transformed; AID 2275; 0.64% of 30,000 active; in the data active means viability loss activity score above about 50%;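 further: higher score means fewer live cells and less ATP luminescence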
A1 inh = A1 inhibition | MEF A1-2A-BIM cells, caspase-Glo luminescence, 3 h; percent of clofoctol signal, DMSO as zero | caspase activation, % (no concentration beside the values) | 0.51% of 21,000 active | AID 2241;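 active means most replicate scores above 10, or exactly half above 10 with mean activity above 10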;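 further: effector caspase 3 and 7 activity cleaving a DEVD luciferin substrate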
Hits are given with their value; n = inactive; x = not tested or not shown. Hits are enriched below; roughly 0.9% of the tested compounds scored in any of these assays.

SMILES	BJeLR viab HTS	A1 inh
COC1CC(OC2C(C)OC(OC3C(C)OC(OC4C(C)OC(O[C@H]5CC[C@@]6(C)C(=CC[C@]7(O)C6CC(OC(=O)c6ccccc6)[C@@]6(C)[C@]7(O)CC[C@@]6(O)C(C)=O)C5)CC4OC)CC3OC)CC2OC)OC(C)C1O (some centres not stated)	75.1	n
CCN1C[C@@]2(COC)C3[C@@H](OC)[C@H]4[C@@H]1[C@@]3(C1C[C@]3(O)[C@H](OC(=O)c5ccccc5)C1[C@]4(OC(C)=O)[C@@H](O)[C@H]3OC)[C@@H](OC)C[C@H]2O (some centres not stated)	n	n
CO[C@H]1[C@H](O)[C@H](O[C@H]2CC[C@]3(C)C4CC[C@]5(C)[C@H](C6=CC(=O)OC6)CC[C@]5(O)C4CC[C@@H]3C2)O[C@@H](C)[C@@H]1O (some centres not stated)	115.8	n
Cn1c(CCN)nc2ccccc21	n	n
O=C1c2ccccc2-c2cccc3cccc1c23	73.7	n
C[C@H]1OC(O[C@H]2[C@@H](O)CC(O[C@H]3[C@@H](O)C[C@H](O[C@H]4CC[C@]5(C)C6CC[C@]7(C)[C@@H](C8=CC(=O)OC8)[C@@H](O)C[C@]7(O)[C@@H]6CC[C@@H]5C4)O[C@@H]3C)O[C@@H]2C)C[C@H](O)C1O (some centres not stated)	98.4	n
COc1cc2c(cc1O)C1Cc3ccc(OC)c(O)c3CN1CC2 (configuration not stated)	n	n
O=C(CCNS(=O)(=O)c1ccccc1)Nc1ccc(Br)cc1C(=O)c1ccccc1	n	n
C[C@@H]1O[C@@H](OC2CCC3(C)C4CCC5(C)C(C6=CC(=O)OC6)CCC5(O)C4CC[C@H]3C2)[C@H](O)[C@H](O)[C@H]1O (some centres not stated)	100.6	n
CC(=O)O[C@@H](c1nc2ccccc2c(=O)n1[C@@H]1C[C@@]2(OC1=O)c1ccccc1N1C(=O)[C@H](C)N(O)[C@@H]12)C(C)C	n	n
Cc1cc(-n2c(=S)[nH]c3ccccc3c2=O)ccc1Br	n	n
CC(C)c1cc2c(cc1O)[C@@]1(C)C[C@@H](O)CC(C)(C)C1CC2 (some centres not stated)	n	n
CCc1ccc(CN2CCN(Cc3cccc(OC)c3)CC2)cc1	n	n
C[C@H]1O[C@@H](O[C@H]2[C@@H](O)C[C@H](O[C@H]3[C@@H](O)C[C@H](O[C@H]4CC[C@@]5(C)[C@H](CC[C@@H]6[C@@H]5CC[C@]5(C)[C@@H](C7=CC(=O)OC7)CC[C@]65O)C4)O[C@@H]3C)O[C@@H]2C)C[C@H](O)[C@@H]1O	134.3	n
CC(Cc1c[nH]c2ccccc12)N(Cc1ccccc1)Cc1ccccc1 (configuration not stated)	n	x
C=CCC1(NCCc2ccccc2)CCCCC1	n	n
C[C@@H]1O[C@@H](O[C@H]2C[C@@H](O)[C@]3(CO)[C@H]4[C@H](O)C[C@]5(C)[C@@H](C6=CC(=O)OC6)CC[C@]5(O)[C@@H]4CC[C@]3(O)C2)[C@H](O)[C@H](O)[C@H]1O	103.9	n
COc1cc(C)c(Oc2cc(C)cc(O)c2)c(O)c1	n	n
COc1ccc([C@H]2Oc3c(I)c(OC)cc(OC)c3C[C@@H]2O)cc1OC	n	n
O=C(CSC(c1ccccc1)c1ccccc1)Nc1ccccc1	n	n
O=C(O)C1C2CC3CC(C2)CC1(n1ncc(N2CCOCC2)c(Cl)c1=O)C3 (configuration not stated)	n	n
COC[C@H]1OC(=O)c2coc3c2[C@@]1(C)C1=C(C3=O)C2CCC(=O)[C@@]2(C)C[C@H]1OC(C)=O (some centres not stated)	n	51.9
N#CC(C#N)=NNc1ccc(OC(F)(F)F)cc1	85.9	n
OC[C@H]1O[C@@H](Oc2c[nH]c3ccc(Br)c(Cl)c23)[C@H](O)[C@@H](O)[C@H]1O	n	n
CSc1nc(-c2ccc(Cl)cc2)nn1C(=O)N(C)C	n	n
SMILES	BJeLR viab HTS	A1 inh
CO[C@H]1[C@H](O)[C@@H](O[C@H]2CC[C@]3(C=O)C4CC[C@]5(C)[C@@H](C6=CC(=O)OC6)CC[C@]5(O)C4CC[C@@H]3C2)O[C@@H](C)[C@@H]1O (some centres not stated)	133.0	n
CCN(CC)C(=O)c1ccc2c(c1)C1C3CCC(C3)C1C(c1ccccc1)N2 (configuration not stated)	n	n
CCOC(=O)C1=NN(c2ccc(C)cc2)C2c3cccc4cccc(c34)C12 (configuration not stated)	n	n
CO[C@H](C)C(O)(C(=O)OCC1=CCN2CC[C@H](O)[C@@H]12)C(C)C (some centres not stated)	n	n
CSc1ncccc1C1=N/C(=C\N(C)C)C(=O)O1	n	n
CO[C@H]1C[C@H](OC2CCC3(C)C4CCC5(C)C(C6=CC(=O)OC6)CC(OC(C)=O)C5(O)C4CC[C@H]3C2)O[C@@H](C)[C@@H]1O (some centres not stated)	98.9	n
CC1=C(C(=O)OC(C)(C)C)C2(C(=O)Nc3ccccc32)C(C#N)=C(N)O1 (configuration not stated)	n	x
c1ccc2c(c1)cc1ccc3cccc4ccc2c1c34	n	n
O=C(NC(=O)c1ccccc1Cl)Nc1ccc2c(c1)S(=O)(=O)C=C2	n	n
O=C(Nc1ccc2c(C(F)(F)F)cc(=O)oc2c1)c1cc(Cl)cc(Cl)c1	n	n
C=C1C(=O)O[C@@H]2/C=C(/C)CC/C=C(/C)C[C@@H](OC(=O)/C(=C/CO)CO)C12 (some centres not stated)	n	n
C[C@]12CC[C@H]3[C@@H](CC[C@]4(O)C[C@@H](O)CC[C@]34C=O)[C@@]1(O)CC[C@@H]2C1=CC(=O)OC1	82.3	n
O=C(CCN1CCOCC1)NC=Nc1cccnc1	n	n
COC(=O)[C@@]1(O)C[C@@H]2O[C@@]1(C)n1c3ccccc3c3c4c(c5c6ccccc6n2c5c31)C(=O)NC4	x	13.2
C=C1[C@@H](C)[C@H]2[C@H](Cc3ccccc3)NC(=O)[C@]23[C@H](OC(C)=O)C=C[C@](C)(O)C(=O)[C@@H](C)C/C=C/[C@H]3[C@@H]1O	n	15.8
Cc1ccccc1OCCCn1cc(C(=O)C(C)(C)C)c2ccccc21	n	x
CC(=O)NCC1CCCN2CCCCC12 (configuration not stated)	n	n
C=CC(C)(C)[C@]12C=C(OC)C(=O)N3/C(=C/c4cnc[nH]4)C(=O)N[C@@]31N(OC)c1ccccc12	n	n
CC[C@@H]1/C=C\C=C\C[C@H](C)C(O)[C@](C)(O)C(=O)[C@H](C)C(O)[C@H](C)C(=O)[C@H](C)[C@@H](O)[C@H](C)/C=C/C(=O)O[C@H]2[C@@H](C)[C@@H](CC1)O[C@@]1(CC[C@@H](C)[C@@H](C[C@H](C)O)O1)[C@@H]2C (some centres not stated)	n	n
COc1ccc(-n2c(C)nc3ccccc3c2=O)cc1	n	n
O=C(O)CP(=S)(c1ccccc1)c1ccccc1	n	n
C/C1=C/C(=O)O[C@@H]2C[C@@H](CC[C@H](C)/C=C\CC1)O[C@@](O)([C@@H]1CSC(=O)N1)C2	n	23.1
COc1cc[n+](OC(=O)N2CCCCC2)c(C)c1	n	n

Screening results (PubChem)
